# Screens as filed in PubChem.
# Rows were chosen to be rich in hits. Some 5.7% of all compounds tested hit in one or more screens of this group.
# MPTP inh: permeability transition pore inhibition | isolated mouse mitochondria, Ca2+ swelling absorbance, 30 min | inhibition, % at 10 µM | 360,000 compounds, 1.4% hits | AID 602449;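 active means inhibition of 50% or more, scaled per plate between neutral and stimulator controls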
# rCAG binder: r(CAG) repeat RNA binding; inhibition, % at 3 µM; TO-PRO-1 dye displacement fluorescence; 370,000 compounds, 1.3% hits; AID 651821;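 active means inhibition above the plate cutoff, the mean of all test compounds on that plate plus 3 SD, cut at about 35% in these data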;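 further: higher means more dye released from RNA so lower well fluorescence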
# FAS TE block: inhibitors of human fatty acid synthase thioesterase domain. P49327. 360,000 compounds, 0.67% hits. inhibition, % at 15 µM. recombinant FAS-TE, OMFH fluorogenic substrate, fluorescence endpoint;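 active means compounds whose normalised, plate-corrected inhibition of enzyme fluorescence in the single-dose primary screen is 50% or more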
# GRIN3A LBD mod: modulators (binders) of human NR3A ligand-binding domain. Tm shift relative to glycine control, % at 25 µM. NR3A LBD differential scanning fluorimetry, Tm shift; 0% = protein alone, 100% = glycine-bound protein. 340,000 compounds, 2.5% hits. AID 1259313;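 active means melting temperature shift of at least 10% of the positive control shift, at one fixed dose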
# Myeloid diff MLP: compounds promoting myeloid differentiation; 360,000 compounds, 1% hits; ER-HoxA9 myeloid progenitors, lysozyme-GFP differentiation, flow cytometry; calls only at 10 µM;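 active means normalized GFP-positive differentiation at or above the plate's own cutoff, the solvent-only control mean plus 3 SD; inconclusive means no clear call, values can overlap the other calls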;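 further: cells exposed to compound for four days before flow analysis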
# MPTP counter: membrane potential counter-screen of mitochondrial pore inhibitors; isolated mitochondria, Rhodamine 123 fluorescence; inhibition, % at 10 µM; shares compounds with MPTP inh; 5,000 compounds, 78% hits; in the data active means inhibition above about 22%
# MPTP swell DR: dose response confirmation of mitochondrial permeability transition pore inhibitors; AID 651561; isolated mitochondria swelling, absorbance; 780 compounds, 58% hits; shares compounds with MPTP inh; IC50, µM; in the data active means IC50 below about 20 µM
# MPTP cs DR: MPTP inhibitor counter-screen activity, dose response | isolated mitochondria counterscreen, fluorescence read-out | IC50, µM | 780 compounds, 49% hits | shares compounds with MPTP inh | AID 651564; in the data active means IC50 below about 80 µM
# Hits are given with their value; . = inactive; ? = inconclusive; / = no result shown.
SMILES,MPTP inh,rCAG binder,FAS TE block,GRIN3A LBD mod,Myeloid diff MLP,MPTP counter,others
N#CC(c1ccccc1)c1ccc2c(C(F)(F)F)cc(C(F)(F)F)nc2n1 (stereo not drawn),93,.,.,.,.,70,
Cc1ccc(NS(=O)(=O)c2ccc3c(c2)C(=O)c2ccccc2C3=O)c(C)c1,82,.,.,.,.,72,
COc1cc(CNCCNC(=O)c2nonc2N)ccc1OCc1ccc(Cl)cc1,83,.,.,.,.,28,
COc1cccc(NC(=O)Nc2nc3ncccn3c2-c2ccc(C)cc2)c1,/,.,/,/,/,/,
CCCCCCc1cc2cc(S(=O)(=O)c3ccc(Cl)cc3)c(=O)oc2cc1O,100.8,.,.,106.1,.,94.4,
Cc1ccc(C(O)c2ncc(-c3ccc(F)cc3)[nH]2)c(C)c1 (stereo not drawn),.,.,.,/,.,/,
C[C@@H]1O[C@@H](O[C@@H]2C(=O)c3c(O)cc(O)cc3O[C@H]2c2ccc(O)c(O)c2)[C@H](O)[C@H](O)[C@H]1O,.,.,.,.,.,/,
CCCCOc1nc2ccccc2nc1NS(=O)(=O)c1ccc(F)cc1,.,.,.,.,.,/,
c1ccc2c(c1)oc1c(NCc3ccc4c(c3)OCO4)ncnc12,84,/,.,.,.,110,
O=C(CSc1nc2cc(Cl)ccc2o1)Nc1ccc(N2CCOCC2)cc1,51,/,.,.,.,68,
CCOc1ccc(-n2c(C)cc(/C=C3/C(=N)N4C(=NC3=O)SN=C4S(C)(=O)=O)c2C)cc1,76.0,.,.,.,.,28.2,
COCCNC(=S)N(C)[C@H]1C[C@H]2c3[nH]c4c(-c5ccccc5)cccc4c3CCN2C[C@H]1[C@H](C)O,/,.,/,/,/,/,
CCOC(=O)[C@@]12CCCC=C1N(CCc1ccc(Cl)cc1)C(=O)[C@H]2CC(=O)N1CCOCC1,/,.,/,/,/,/,
CCCCCCc1cc2cc(S(=O)(=O)c3ccc(C)cc3)c(=O)oc2cc1O,98.6,.,.,26.9,.,78.1,
COc1ccc(NC(=O)C(C)N=C2NS(=O)(=O)c3ccccc32)cc1S(N)(=O)=O (stereo not drawn),.,.,.,.,.,/,
CC(C)N1CC2(CC(c3ccc(Cl)cc3Cl)=NO2)CN1C(=O)c1ccc(C(C)(C)C)cc1 (stereo not drawn),52,.,.,/,.,.,MPTP swell DR=8.8;MPTP cs DR=29
CCn1nc([N+](=O)[O-])c(C(C#N)c2nc3ccccc3n2C)c(Cl)c1=O (stereo not drawn),54,.,.,.,.,67,
C(=N\Nc1nc(-c2ccccc2)cs1)/c1ccncc1,.,.,.,.,.,/,
CCN1CCN(CC(=O)n2c3c(c4ccccc42)CC(C)CC3)CC1 (stereo not drawn),78,.,.,.,.,.,MPTP swell DR=8.7;MPTP cs DR=.
O=C(CSc1nc2ccc(Cl)cc2[nH]1)NCCc1ccc(Cl)cc1,69,.,.,.,.,60,
COc1ccc(NC(=O)Cn2nnc(C(=O)Nc3ccccc3C)c2N)cc1,.,.,.,.,.,/,
COc1ccc(NC(=S)N2CCN(C(c3ccccc3)c3ccccc3)CC2)c(OC)c1,.,.,.,.,.,/,
CCOc1ccc(-c2nnc(-c3ccccc3)n2-c2ccccc2)cc1,.,.,.,.,.,/,
COc1cccc(C(=O)Nc2ccc(Cl)c(C(F)(F)F)c2)c1,99.2,.,.,.,.,89.0,
O=C(Nc1ccc(Cl)c(Cl)c1)c1cccc(S(=O)(=O)NCc2cccnc2)c1,104,.,.,11,.,84,
SMILES,MPTP inh,rCAG binder,FAS TE block,GRIN3A LBD mod,Myeloid diff MLP,MPTP counter,others
COC(=O)C1=NN(C(=O)c2cccc(Br)c2)C(O)(c2ccc(Cl)cc2)C1 (stereo not drawn),67,.,.,.,.,73,
CCc1ccc(Nc2n[n+](-c3ccccc3)c(-c3c(Cl)cccc3Cl)s2)cc1,100.3,.,.,.,?,112.0,
O=S(=O)(NCC(Nc1ccc(Cl)cc1)c1ccccc1)c1ccccc1 (stereo not drawn),75,.,.,23,.,87,
O=C(/C=C/c1ccc(Cl)c([N+](=O)[O-])c1)Nc1ccc(N2CCCC2)c(Cl)c1,76,.,.,17,.,40,
COc1ccc(NC(=O)N(C)[C@H]2C[C@H]3c4[nH]c5ccccc5c4CCN3C(=O)[C@H]2CO)cc1,.,.,.,/,.,/,
COC(=O)c1cc2c(c3c4ccccc4n(S(=O)(=O)c4ccccc4)c13)C(=O)N(Cc1ccco1)C2,/,.,/,/,/,/,
CCN(CC)S(=O)(=O)c1ccc(S(=O)(=O)N2CCC(N3CCCCC3)CC2)cc1,.,.,.,.,.,/,
CS(=O)(=O)NCCSc1cc(C(F)(F)F)nc2ccccc12,.,.,.,.,.,/,
Cc1ccc(NC(=O)OC(C)N2CCCCC2)cc1NC(=O)OC(C)N1CCCCC1 (stereo not drawn),.,.,.,.,.,/,
Oc1ccc(Br)cc1/C=N/n1cnc2ccccc21,74,.,.,.,.,67,
CCc1cccc(NC(=O)Cn2cc(C=O)c3ccccc32)c1,73,.,.,.,.,50,
O=C(C[n+]1cccc(C(=O)N/N=C/c2cccc([N+](=O)[O-])c2)c1)c1ccccc1,.,.,.,.,.,/,
S=C(NC1CCCC1)NN1CCOCC1,.,.,.,.,.,/,
COc1ccccc1-c1noc2ncnc(Nc3ccc4c(c3)OCO4)c12,.,.,.,.,.,/,
O=C(Cc1sc(-c2ccccc2)nc1-c1ccccc1)Nc1ccc(Cl)cc1,69,.,.,24,.,.,MPTP swell DR=12;MPTP cs DR=<2.5
Cc1ccnc(Nc2nc(-c3c(C)nc4sccn34)cs2)c1,63,.,.,16,.,21,
C/C(N=Nc1nc2ccccc2s1)=N\Nc1ccccc1O,91.0,.,.,.,.,54.0,
CC(=O)N1CCc2cc(S(=O)(=O)NC3CCN(C(=O)C(C)(C)C)CC3)ccc21,/,.,/,/,/,/,
O=C(NCc1nc(-c2ccc(C(F)(F)F)cc2)no1)Nc1ccc(F)cc1F,54,.,.,.,.,69,
Cc1ccc(Nc2nc(-c3cccnc3)cs2)cc1Cl,.,.,.,.,.,/,
O=C(N[C@H](C(=O)N1CCC[C@H]1C(=O)NC1CCCC1)C1CCCCC1)c1ccco1,/,.,/,/,/,/,
Cc1ccc(C(C#N)c2ccc3c(C(F)(F)F)cc(C(F)(F)F)nc3n2)cc1 (stereo not drawn),113,.,.,.,.,68,
COc1cccc(C(=O)OCC(=O)c2ccc(Br)s2)c1OC,.,.,.,.,.,/,
CC(/C=N/NC(=O)CSc1nc(C)cc(C)n1)=C\c1ccccc1,50,.,.,.,.,53,
CCCCNC(=S)Nc1ccc(Oc2ccccc2)cc1,76,.,.,.,.,91,
SMILES,MPTP inh,rCAG binder,FAS TE block,GRIN3A LBD mod,Myeloid diff MLP,MPTP counter,others
O=c1oc(C2(O)CCCCC2)cc2ccccc12,.,.,.,.,.,/,
CCCCC(=O)NS(=O)(=O)c1ccc(N=NN(CC)CC)cc1,.,.,.,.,.,/,
COc1ccc(NC(=O)Nn2cnnc2)cc1OC,.,.,.,.,.,/,
CCC(=O)c1ccc(OCc2ccc(C(=O)c3ccccc3)cc2)cc1,101,.,.,.,.,104,
CC1CCN(C(=O)c2ncn3c2C(=O)NC[C@@H]3C)CC1,/,.,/,/,/,/,
O=C(CN1CCCCCC1)Nc1cc(C(F)(F)F)ccc1Cl,.,.,.,.,.,/,
